High-throughput results deposited in PubChem by National Center for Advancing Translational Sciences (NCATS).
LmPK inhibitor – blocks Leishmania mexicana pyruvate kinase activity; hit rate 0.37% among 290,000; Potency, µM (doses to about 57.5 µM), without a hit: at the highest dose activity change, negative = inhibition, actives largely listed as inhibitors; AID 1721; purified LmPK, Kinase-Glo ATP luminescence, 1 h; Q27686
Target sequence (Q27686 whole entry, looked up): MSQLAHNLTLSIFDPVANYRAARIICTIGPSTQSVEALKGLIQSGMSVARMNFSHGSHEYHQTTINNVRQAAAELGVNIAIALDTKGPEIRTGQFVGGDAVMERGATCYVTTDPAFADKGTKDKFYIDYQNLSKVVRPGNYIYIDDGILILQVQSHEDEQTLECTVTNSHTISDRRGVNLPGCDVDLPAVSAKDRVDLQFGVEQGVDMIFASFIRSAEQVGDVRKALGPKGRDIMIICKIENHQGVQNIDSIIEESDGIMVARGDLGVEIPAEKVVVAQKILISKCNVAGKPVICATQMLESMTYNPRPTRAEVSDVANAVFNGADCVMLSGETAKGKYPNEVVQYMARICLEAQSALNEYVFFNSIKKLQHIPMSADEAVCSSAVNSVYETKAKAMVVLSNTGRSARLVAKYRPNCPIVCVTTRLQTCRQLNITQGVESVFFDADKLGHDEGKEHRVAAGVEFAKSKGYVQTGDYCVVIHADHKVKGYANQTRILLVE
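Screened at intermediate enzyme activity to detect both inhibitors and activators: LmPK at 0.1 nM, with a 0.5 nM enzyme column as activation reference. PEP 0.5 mM, ADP 0.1 mM; ATP detected by luminescence after 1 h.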
RE007 growth inh – less growth of the S. pombe RE007 Vpr strain; S. pombe RE007 Vpr strain, BacTiter-Glo ATP luminescence, 24 h; Potency, µM (top dose mostly 92.2 µM), for the others: top-dose activity change, negative = less growth, actives largely listed as inhibitors; hit rate 0.21% among 360,000; AID 651644; active means well fitted falling curve with a large enough effect; inconclusive means small, poorly fitted or top-dose-only effect; inactive means no such curve, though single readings can be large or run the other way; further: nearly all actives have a fitted effect of over 50% in size
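Fission yeast strain RE007, carrying one chromosomally integrated HIV-1 vpr copy, was seeded at OD 0.01 in PMG+AL medium with 23 nL pinned compound. After 24 h at 30 °C and 99% humidity, viability was read by BacTiter-Glo luminescence.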
AMA1-RON2 inh – disrupts binding of P. falciparum AMA1 to RON2. hit rate 0.2% among 360,000. Potency, µM (top dose mostly 58.2 µM), without a hit: at the highest dose activity change, negative = inhibition, actives largely listed as inhibitors. AlphaScreen AMA1-biotinylated RON2 peptide binding;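 further: 0% = vehicle wells and -100% = peptide control; nearly all actives have a fitted effect of over 45% in size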
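AMA1 (3D7) with his tag at 25 nM final met compounds first, then biotinylated RON2 peptide at 25 nM; detection used donor plus acceptor beads, 10 µg/mL apiece, read by AlphaScreen after 30 min at room temperature.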
Tb PYK inh – blocks Trypanosoma brucei pyruvate kinase | AID 624173 | Q57TT1 | hit rate 0.12% among 410,000 | TbPYK enzyme, Kinase-Glo Plus ATP luminescence, 45 min | Potency, µM (top dose mostly 76.8 µM), without a hit: top-dose activity, negative = inhibition, actives largely listed as inhibitors; further: nearly all actives have a fitted effect of over 50% in size
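T. brucei PYK with substrate was exposed to pin-transferred compounds across a concentration series, then started with 130 uM ADP (final). After 45 min at room temperature, Kinase-Glo Plus luminescence was read, normalized and curve-fitted.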
Sm TGR block – blocks Schistosoma mansoni thioredoxin glutathione reductase. Q962Y6. purified TGR, DTNB reduction, TNB absorbance 405 nm. Potency, µM (series often up to 114 µM), for the others: at the highest dose activity change, negative = inhibition, hits mostly inhibitors. hit rate 3% among 360,000; further: nearly all actives have a fitted effect of over 60% in size
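First, TGR (20 nM dispensed) and NADPH were mixed with compound. Second, a 15 min room-temperature incubation followed. Third, further NADPH and then DTNB were added to start the reaction. Finally, TNB absorbance was monitored kinetically.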
Starred values were filed as active, the others as inactive; ? = inconclusive; · = no result shown; [ ] = dose if it differs, or a comment. Compounds with a hit are over-represented: about 3.2% of the library has one in this group of screens. Unless noted, the call rests on the fitted dose curve; in most records, active means well fitted curve in the direction sought with a large enough effect; inconclusive means small, poorly fitted or top-dose-only effect, or another doubt; inactive means no such curve, though single readings can be large; an effect the other way counts as inactive or inconclusive. Unless noted, on the % scale 0 is the no-effect control and ±100 the full control effect; potency means the concentration at half of the fitted maximal effect.

SMILES	LmPK inhibitor	RE007 growth inh	AMA1-RON2 inh	Tb PYK inh	Sm TGR block
Cc1ccc(CNC(=O)/C=C/c2ccc(Br)o2)cc1	-2%	-7%	-4%	-17%	8.9µM*
N/C(=N\OC(=O)c1cccc(Cl)c1)c1ccccn1	14µM*	-28%	45%	-20%	-1%
NCCCNCCCCNC(=O)C(O)NC(=O)CCCCCCN=C(N)N (stereo not drawn)	·	·	·	0%	·
CCCc1cc2c(=O)c(-c3nc4ccccc4s3)c(COCC(=O)O)oc2cc1O	5%	5%	47%	-4%	40µM*
O=C1CNC(=S)N1CCc1ccc(O)c(O)c1	4%	-9%	7%	-20%	1.8µM*
Cc1cc2c(C)cc(=O)oc2c2c1NCCC2	-1%	0%	1%	5%	4%
Cc1ccc(N2CN(S(=O)(=O)c3cccc([N+](=O)[O-])c3)c3nc4ccccc4nc32)cc1	-12%	22%	-13%	-2%	45µM*
COC12C(COC(N)=O)C3=C(C(=O)C(C)=C(N)C3=O)N1CC1C2N1C (stereo not drawn)	0%	5%	7%	4%	13µM*
Cc1ccc2oc(C(=O)N(Cc3ccc(N(C)C)cc3)C3CCS(=O)(=O)C3)c(C)c2c1 (stereo not drawn)	-2%	-7%	28µM*	-12%	-14%
COc1cc2ncc3c(-c4ccccc4)nn(-c4ccc(C)cc4)c3c2cc1OC	·	·	·	-2%	3%
COc1ccc(CCNC(=O)c2ccc3nc(-c4ccco4)c(-c4ccco4)nc3c2)cc1OC	8%	-5%	-20%	?	3.2µM*
COc1ccc(N2CCN(CC(=O)c3ccc(O)c(C)c3O)CC2)cc1	5%	-8%	-3%	-5%	?
Cn1cnc([N+](=O)[O-])c1Oc1ccc2ccccc2c1	-7%	-11%	-26%	0%	14µM*
CCOc1ccc(C(=O)N(Cc2nc(-c3cccc(C)c3)no2)C(C)C)cc1	·	·	·	-10%	3%
CC1=NC(Nc2nc(C)c3ccccc3n2)=NC(C)(C)C1	1%	-5%	16%	0%	25µM*
Cn1c(C(C#N)C2=C(Cl)C(=O)N(c3ccccc3)C2=O)nc2ccccc21 (stereo not drawn)	-24%	·	·	·	45µM*
N#Cc1ccc(C[C@H](C(=O)O)N2C(=O)c3ccc(C(=O)O)cc3C2=O)cc1	·	·	·	·	6%
CCCC(=O)Nc1ccccc1C(=O)OCc1cc(=O)n2nc(C(C)C)sc2n1	·	·	·	4%	-9%
COc1ccc(-c2cc3ccc(O)c(CN4CCC(C)CC4)c3oc2=O)cc1OC	·	·	·	3%	6%
COc1ccc(C2C(=O)N(C3CCC(C)CC3)CC(=O)N2C2CCCCC2)cc1OC (stereo not drawn)	·	·	·	-2%	12%
CC(=C1C(=O)c2ccccc2C1=O)N1CCN(C/C=C/c2ccccc2)CC1	4%	-19%	18%	-21%	?
CCOc1cc(CN2CCN(Cc3ccc(C)o3)C(CCO)C2)ccc1OC (stereo not drawn)	1%	-9%	4%	2%	·
O=C(NC(=S)Nc1cccc(F)c1)c1cccc([N+](=O)[O-])c1	0%	·	90%	3%	20µM*
CCCN1C(=O)S/C(=C\c2ccc(N3CCOCC3)o2)C1=O	-5%	-13%	-8%	?	8.9µM*
Cc1ccc(/C=C/C(=O)Oc2ccc(C#N)cc2)o1	4%	·	·	·	50µM*
SMILES	LmPK inhibitor	RE007 growth inh	AMA1-RON2 inh	Tb PYK inh	Sm TGR block
O=C(O)C1CCN(S(=O)(=O)c2cccc3nsnc23)CC1	-3%	1%	0%	0%	10%
CC[N+]1(C)[C@@H]2CC[C@H]1CC(OC(=O)[C@H]1CCC(C(=O)OC3C[C@H]4CC[C@@H](C3)[N+]4(C)CC)(c3ccccc3)c3ccccc31)C2 (stereo partly drawn)	·	-16%[18.4 µM]	-7%	-7%	50µM*
COC(=O)c1[nH]c2ccc(F)cc2c1NC(=O)CCN1CCN(Cc2ccc3c(c2)OCO3)CC1	1%	-2%	8%	0%	-26%
COC(=O)C(N)Cc1ccc(O)c(O)c1 (stereo not drawn)	1%	-8%	-16%	-3%	7.9µM*
CC(=O)N1CCCc2cc(S(=O)(=O)N3CCC(C(=O)NCCC(C)C)CC3)ccc21	·	·	·	0%	1%
O=c1[nH]c(=O)n(C2CCCCCC2)c(O)c1C=NCc1ccc(F)cc1	-4%	23%	24%	-9%	-11%
CCOC(=O)/C=C1\CN(C(C)c2ccccc2)S(=O)(=O)c2ccccc21 (stereo not drawn)	-3%	-10%	-4%	-14%	28µM*
CCc1ccccc1NC(=O)c1cc(S(=O)(=O)N2CCCc3ccccc32)ccc1F	·	·	·	-1%	14%
Cc1ccc(-n2c(-c3c(-c4ccccc4)noc3C)n[nH]c2=S)cc1	11µM*	-6%	70%	?	2%
C=CCOc1cccc(C2C(C(=O)c3ccco3)=C(O)C(=O)N2Cc2ccncc2)c1 (stereo not drawn)	-5%	3%	-12%	2%	45µM*
Cn1c(=O)[nH]c(=O)c2c1nc(N1CCOCC1)n2Cc1ccccc1	·	·	·	-2%	-4%
CCN(CC)c1ccc(C(=O)NNC(=O)CCNC(=O)c2ccccc2)cc1	·	-14%	-11%	-8%	2%
CC(C)(O)C1Cc2cc(/C=C/C(=O)O)c(O)cc2O1 (stereo not drawn)	28µM*	?	-3%	?	0.22µM*
Cc1cc(Cl)ccc1NC(=S)Nc1cccnc1	1%	22%	37%	0%	18µM*
CC1Cc2ccccc2N1S(=O)(=O)c1cnc(Cl)c(Cl)c1 (stereo not drawn)	4%	-6%	-6%	-4%	0%
Cc1ccc2ccc(C(Nc3ccccc3)c3ccc(C(C)C)cc3)c(O)c2n1 (stereo not drawn)	·	22%	50%	·	·
Cc1cc(S(=O)(=O)Nc2ccc(-c3ccc(N4CCCCCC4)nn3)cc2)c(C)cc1Cl	·	·	·	-9%	8%
O=c1ccc2cc3c4c(c2o1)CCCN4CCC3	0%	-7%	-13%	-8%	50µM*
CC1(C)CC(=O)C(C=NCCN2CCN(C(=O)CCl)CC2)=C(O)C1	-3%	-3%	92%	1%	18µM*
Cc1ccc(NC(=O)N/C=C/c2ccco2)cc1C	4%	-9%	-1%	1%	?
